FBW7 activator: FBW7 E3 ligase activators, primary screen, biochemical, AlphaScreen, human | AID 1259310, 2017 | normalized activity (activation), % at 26.1 µM | AlphaScreen FBW7–phospho-cyclin E peptide binding, activator screen | actives 0.13% (n = 650,000) | F-box/WD repeat-containing protein 7 (Homo sapiens), Q969H0; in the data active = normalized activity above about 1.9%;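 also: purified mutant Fbw7 with reduced substrate affinity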
Target sequence (Q969H0 whole entry, looked up): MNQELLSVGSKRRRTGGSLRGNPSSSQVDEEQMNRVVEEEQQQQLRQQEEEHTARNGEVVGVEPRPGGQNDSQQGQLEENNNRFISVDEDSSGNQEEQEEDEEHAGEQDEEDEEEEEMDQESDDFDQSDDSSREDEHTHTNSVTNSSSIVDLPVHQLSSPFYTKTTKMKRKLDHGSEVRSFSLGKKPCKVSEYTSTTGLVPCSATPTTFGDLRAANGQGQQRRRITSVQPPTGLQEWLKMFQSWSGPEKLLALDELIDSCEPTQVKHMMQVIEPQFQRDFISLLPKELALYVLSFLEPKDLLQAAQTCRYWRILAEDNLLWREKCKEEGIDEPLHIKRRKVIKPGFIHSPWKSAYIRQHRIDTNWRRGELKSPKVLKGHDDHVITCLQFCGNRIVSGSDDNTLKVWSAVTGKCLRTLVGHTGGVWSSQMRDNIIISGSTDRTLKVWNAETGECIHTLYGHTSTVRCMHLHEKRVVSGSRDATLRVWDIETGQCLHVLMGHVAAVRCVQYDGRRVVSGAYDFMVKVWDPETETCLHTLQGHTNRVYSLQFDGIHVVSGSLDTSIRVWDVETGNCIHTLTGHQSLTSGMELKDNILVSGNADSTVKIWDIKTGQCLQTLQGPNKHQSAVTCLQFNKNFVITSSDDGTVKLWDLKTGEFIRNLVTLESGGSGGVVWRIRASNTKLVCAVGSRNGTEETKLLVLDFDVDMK
TEAD-YAP block: TEAD-YAP interaction inhibition, primary screen, TEAD-YAP interaction inhibitor project, luminescence, HEK-TIYL cells | TEAD-Gal4/YAP UAS-luciferase luminescence | inhibition, % at 9.12 µM | actives 1.4% (n = 640,000); in the data active = inhibition above about 32%;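 also: 0% = median of test compound wells and 100% = reference inhibitor wells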
MITF primary: MITF inhibitors, primary screen, biochemical, AlphaScreen, human. Microphthalmia-associated transcription factor (Homo sapiens), O75030. AlphaScreen MITF homodimerization, bead proximity signal. inhibition, % at 2.6 µM. actives 0.91% (n = 650,000). AID 1259374, 2018; in the data active = inhibition above about 50%;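 also: 0% = vehicle wells with protein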
GPR151 ag: activators of human GPR151, primary screen, cell-based, PathHunter beta-arrestin, luminescence | PathHunter beta-arrestin GPR151 cells | G-protein coupled receptor 151 (Homo sapiens), Q8TDV0 | actives 1% (n = 650,000) | activation, % at 11.2 µM; in the data active = activation above about 4.9%;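 also: 0% = median of compound wells and 100% = cells with positive control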
Active calls of the source: *; ! = not confirmed by another sample. Shown are actives, neighbours in structure and some others; about 3.5% of the full set was active somewhere.

SMILES | FBW7 activator | TEAD-YAP block | MITF primary | GPR151 ag
Fc1ccc(C2=NNC(c3cccnc3)=Nc3ccccc32)cc1 | 0 | -6 | 21 | -2
CCC(=O)C(C#N)c1nnc(-c2ccccc2)s1 (stereo not drawn) | 0 | 37* | 0 | -3
CN(C)c1ccc(NC(=S)c2ccccn2)cc1 | -1 | 93* | 33 | -9
COc1cc2nc(Oc3ccccc3)nc(NCc3cccc(C(F)(F)F)c3)c2cc1OC | 0 | 47* | -2 | 2
CN(C)CCNC(=O)c1ccc(/C=N/O)nc1 | 0 | 8 | 12 | 1
COc1ccc(-c2cc(C(=O)N/N=C\c3ccc(N(C)C)cc3)[nH]n2)cc1 | 0 | 45* | 11 | -1
COc1ccc(Nc2cc(C)c3c(O)cccc3n2)cc1 | 0 | 38* | 12 | -1
Cc1ccc(CCC(=O)Nc2ncc(Cc3ccccc3)s2)o1 | 0 | 56* | -1 | 0
O=C(/C=C/c1ccc(Cl)cc1)Nc1ccc(CN2CCOCC2)cc1 | 0 | 41* | -1 | 0
CN(C)S(=O)(=O)N1CCC(Oc2cccc(C(=O)NC3CCCCCC3)c2)CC1 | 0 | 44* | 17 | 0
CCOc1ccc(Br)cc1C(=O)NC1CCCCC1 | 0 | 2 | -14 | 2
O=C1c2ccccc2-c2onc3c(N4CCOCC4)cc(NCCO)c1c23 | -1 | 15 | 33 | -2
CCCCN1/C(=C/c2ccc3ccccc3[n+]2CC)Sc2cc(NC(C)=O)ccc21 | 0 | 16 | 18 | 0
COc1cc2c(cc1O)CC[C@@H]1[C@@H]2CC[C@]2(C)[C@@H](O)CC[C@@H]12 | 0 | 53* | 17 | -1
O=C(NCc1nc2ccccc2[nH]1)c1ccnc(N2CCN(c3ccccn3)CC2)c1 | 0 | 6 | 4 | -2
O=C(NCc1cccs1)c1ccc2ccccc2c1 | 1 | -45 | 10 | 0
Nc1c(C(=O)Nc2ccc(F)cc2)nnn1Cc1cccc(Cl)c1 | 0 | 33* | 11 | 1
CCc1ccc(C2NC(=O)NC(C)=C2C(=O)OCC(C)C)cc1 (stereo not drawn) | 0 | -13 | -12 | 1
CCc1ccc(OCC(=O)NCc2cccs2)cc1 | 0 | -22 | 1 | 0
CC(=O)Oc1ccc(C(=O)Nc2cccc(C(=O)NC(C)(C)C)c2)cc1 | 0 | 12 | -1 | 2
Cc1nc(SCC(=O)NC(C)C)[nH]c(=O)c1C | 0 | 10 | -9 | 1
Cc1cc(/C=C2/C(=N)N3C=CSC3=NC2=O)c(C)n1-c1ccccc1Cl | 0 | 92* | 4 | 1
CN(C)CCNC(=O)c1ccc2c(c1)CC(c1nc3c(F)cc(-c4ccnc(N)n4)cc3[nH]1)CO2 (stereo not drawn) | 0 | -6 | -24 | 0
COC(=O)c1ccc(C(=O)OC)c(NC(=O)CSc2nnc(-c3ccco3)o2)c1 | 0 | -4 | -6 | 3
Cc1ccc(C)c(N2CCN(C(=O)c3ccc(S(=O)(=O)c4ccccc4Cl)c([N+](=O)[O-])c3)CC2)c1 | 0 | 8 | 5 | 2
SMILES | FBW7 activator | TEAD-YAP block | MITF primary | GPR151 ag
Cc1cc(NC(=O)c2ocnc2C)ccc1Br | 0 | -56 | 15 | -2
COc1cc(C2CC(=O)Nc3c2ccc2ccccc32)c(Br)c(OC)c1OC (stereo not drawn) | 0 | 59* | -18 | 0
O=C(N/N=C/c1cccc(O)c1)C1C2CCCCC21 (stereo not drawn) | 0 | 60* | -4 | -1
CCOc1ccc(NC2=C(N3CCOCC3)C(=O)c3ccccc3C2=O)cc1 | 0 | -25 | 54* | 1
COc1ccc(CCNc2nc(-c3ccc(C(=O)NC4CC4)cc3)nc3c2ncn3CCN2CCCC2=O)cc1 | 0 | 39* | 6 | 2
CC(C)Oc1ccc(C(=O)NCCC(=O)O)cc1 | 0 | -13 | 16 | 1
Cc1cc(COc2ccccc2OCCN2CCN(C)CC2)no1 | 2 | 7 | 2 | -1
O=C(NCCc1ccccc1)c1ccc(Cl)cc1 | 0 | 64* | 18 | -6
CC(=NCc1ccco1)c1c(C)[nH]n(-c2nc3ccccc3s2)c1=O | 0 | 41*! | 14 | -8
CS(=O)(=O)c1cc(C#N)c(N2CCNCC2)nc1-c1ccc(Cl)cc1 | 0 | 3 | 1 | 2
COc1ccc(/C=C/c2ccc(N)cc2)cc1 | 0 | 41* | 13 | -1
COc1ccc(CCNc2cc(-c3c(C)nn(C)c3C)nc(N)n2)cc1 | 0 | 50* | -5 | 1
Oc1c(C(Nc2nccs2)c2ccccc2)ccc2cccnc12 (stereo not drawn) | -1 | 70* | 24 | 0
Cc1cccc(N2CCN(C(=O)c3cccc(N4CCCC4=O)c3)C(C)C2)c1 (stereo not drawn) | 0 | 58* | 2 | -1
O=C1NC(=S)N(c2ccc(F)cc2)C(=O)/C1=C\c1ccc2c(c1)OCCO2 | 0 | 9 | 71* | 1
Cc1nnc(SCC(=O)Nc2ccc(Cl)c([N+](=O)[O-])c2)s1 | 0 | 14 | -3 | -1
COc1ccccc1-c1c(C(F)(F)F)oc2cc(OC(=O)N3CCOCC3)ccc2c1=O | 0 | 52* | 13 | 1
O=c1n(Cc2cccnc2)nc(-c2cccc(F)c2)n1-c1ccncc1 | 0 | 12 | 7 | 2
CN(C)c1ccc(/C=N/Nc2ncnc3nc[nH]c23)cc1 | 0 | 60* | -4 | -1
O=C(NCc1cccs1)c1cc(-c2ccc(O)cc2)on1 | 0 | 16 | 5 | 0
CCc1ccc2nc(N3CCC(C(=O)N4CCCC4)CC3)sc2c1 | 0 | 48* | 2 | 0
CCOC(=O)c1[nH]c(C)c(C(=O)Nc2ccc(F)cc2)c1C | 0 | -3 | 9 | 0
O=C(/C=C/c1ccc(Br)cc1)Nc1ccccn1 | 0 | 35* | 11 | -7
O=C1c2cccnc2C(=O)N1c1ccc(Oc2ccccc2)cc1 | 0 | -29 | 21 | 0
COc1cccc(/C=N/NC(=O)C(=O)Nc2cccc(C(F)(F)F)c2)c1O | -3 | 59* | 6 | 1
SMILES | FBW7 activator | TEAD-YAP block | MITF primary | GPR151 ag
COc1ccc(NC(=O)c2sc3ncn(Cc4ccccc4Cl)c(=O)c3c2C)c(OC)c1 | 0 | -2 | 6 | 0
COc1ccc(CN2CCCN(C)CC2)c(OC)c1 | 0 | 7 | 28 | 3
CCC(O)CNC(=O)c1cccc(OC2CCN(S(=O)(=O)N(C)C)CC2)c1 (stereo not drawn) | 0 | 2 | 10 | 0
O=C(CN1C(=O)C2CCCN2C(=O)c2ccccc21)Nc1ccc(F)cc1 (stereo not drawn) | 0 | 3 | 1 | -1
O=C(Nc1ccc2c(c1)CCC2)c1ccc2c(c1)OCO2 | 0 | 59* | 15 | -6
O=C(Nc1onc2c1CCCC2)c1ccc2c(c1)OCCO2 | 0 | 91* | -6 | -9
O=C1OC(c2cccc(Cl)c2)=N/C1=C\c1ccccc1 | 0 | 73* | -9 | -8
Cc1ccc(C(=O)NC(C)Cc2cccs2)c(C)c1 (stereo not drawn) | 0 | 88* | 4 | -7
Clc1ccc(CCNc2ncnc3c2cnn3-c2ccc(Cl)cc2)cc1 | 0 | 0 | 9 | 0
COc1ccc(C2=CC(c3cc(OC)ccc3OC)n3nnnc3N2)cc1 (stereo not drawn) | 0 | -4 | 4 | 0

From PubChem BioAssay
